A short description of experiment [1]: CCTE_Shafer_MEA_acute_cross_correlation_area: CCTE's Neural Acute Assay for Area of Cross Correlation, Shafer Lab (AID 2284024; active = hit-call score of the fitted dose curve at least 0.9, where 1 is the maximum; inactive = score below 0.9;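 also: area under pooled inter-electrode spike cross-correlation near zero lag as percent change from own baseline; curves fitted for loss of cross-correlation area so actives lower synchrony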). In outline: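 Percent change in well-wide cross-correlation area (window around zero lag) between 40 min baseline and 40 min post-compound recordings, 37 C; rat cortical cultures on MEA at DIV 13 or 15, dosed 0.03-40 uM, wells needing >/= 10 active electrodes.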

Experiment [2] can be described thus: CCTE_Shafer_MEA_acute_cross_correlation_HWHM: CCTE's Neural Acute Assay for Cross Correlation at Half Width at Half Maximum, Shafer Lab (AID 2284026; active = hit-call score of the fitted dose curve at least 0.9, where 1 is the maximum; inactive = score below 0.9;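 also: hits are a decrease in cross-correlogram half width relative to DMSO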;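 as to outcome: spontaneous network firing of rat primary cortical neurons on multiwell microelectrode arrays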). The method, boiled down: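 Per-well percent change in cross-correlogram half width at half maximum, derived from 40-min recordings before and after compound (0.03-40 uM) at 37 C. Cultures were rat cortical neurons, DIV 13 or 15, with adaptive spike detection at 8x rms.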

The nature of experiment [3]: CCTE_Shafer_MEA_acute_synchrony_index: CCTE's Neural Acute Assay for Synchrony, Shafer Lab (AID 2284027; active = hit-call score of the fitted dose curve at least 0.9, where 1 is the maximum; inactive = score below 0.9;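 also: network synchrony index of spontaneous spiking in primary rat cortical neurons on MEAs; fitted for loss of signal so actives lower synchrony relative to DMSO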). The method, boiled down: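 Primary rat cortical neurons on 48-well MEAs, dosed at 0.03–40 uM on DIV 13 or 15. Spikes are recorded for 40 min at 37C before and after exposure, and synchrony index (0–1) is expressed as percent change from baseline per well.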
Experiment [4] has as its target Estrogen receptor (Homo sapiens) (UniProt P03372). Description: CCTE_Deisenroth_AIME_384WELL_LUC_Active: CCTE's 384-well Estrogen Receptor Transactivation Assay with AIME metabolic competence (ERTA luciferase; metabolism positive), Deisenroth Lab (AID 2284030). The method, boiled down: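 VM7Luc4E2 breast cells were given, for 24 hours, medium pre-incubated for 2 hours with parent chemical (0.002-200 uM, 10 concentrations) and alginate-encapsulated phenobarbital/beta-naphthoflavone-induced rat hepatic S9. Luciferase gain of signal was fitted against 17beta-estradiol; n=4 or more.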

Experiment [5] can be described thus: CCTE_Deisenroth_AIME_384WELL_CTox_Active: Cytotoxicity Assessment (CTOX) in CCTE's 384-well Estrogen Receptor Transactivation Assay with AIME metabolic competence (metabolism positive), Deisenroth Lab (AID 2284037).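 Also: activity means signal loss indicating cell death.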 The method, boiled down:
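Chemicals pre-incubated 2 hours with alginate-immobilised phenobarbital/beta-naphthoflavone-induced male Sprague Dawley rat liver S9, then conditioned medium applied 24 hour to VM7Luc4E2 cells. Viability by fluorogenic protease substrate; 10-point series 0.002 - 200 uM.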

Experiment [6] addresses Estrogen receptor (Homo sapiens) (UniProt P03372). Description: CCTE_Deisenroth_AIME_384WELL_LUC_Inactive: CCTE's 384-well Estrogen Receptor Transactivation Assay without AIME metabolic competence (ERTA luciferase; metabolism negative), Deisenroth Lab (AID 2284038).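 Also: VM7Luc4E2 breast cells given medium preincubated 2 h with S9-free microspheres; hits raise estrogen receptor luciferase signal so potencies reflect agonists.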 The method, boiled down: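 Metabolism-negative mode: chemicals (10-point, 0.002–200 uM) held 2 h with alginate-water microspheres, then conditioned medium applied to VM7Luc4E2 cells for 24 h. Luciferase induction referenced to 17beta-estradiol.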

Experiment [7] in a line: CCTE_Deisenroth_AIME_384WELL_CTox_Inactive: Cytotoxicity Assessment (CTOX) in CCTE's 384-well Estrogen Receptor Transactivation Assay without AIME metabolic competence (metabolism negative), Deisenroth Lab (AID 2284039).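 Also: cell viability via live-cell protease substrate cleaved to fluorescent probe; cells exposed 24 h to medium preincubated 2 h with alginate-water beads without S9; loss of fluorescence signal means loss of viability.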 In outline:
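Fluorescence from a live-cell protease substrate, read after 24 h in VM7Luc4E2 cells, indicated viability. Test medium came from a 2 h AIME step without hepatic S9 (alginate-water microspheres); concentrations spanned 0.002 - 200 uM, single technical replicate per run.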

Experiment [8] addresses Estrogen receptor (Homo sapiens) (UniProt P03372). Description: CCTE_Deisenroth_AIME_384WELL_LUC_Shift: CCTE's 384-well Estrogen Receptor Transactivation Assay with AIME metabolic competence data shift (ERTA luciferase; difference in metabolism positive and negative), Deisenroth Lab (AID 2284041; active = hit-call score of the fitted dose curve at least 0.9, where 1 is the maximum; inactive = score below 0.9;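 also: shift is response with S9 minus without S9 so positive means metabolism raised ER signal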). The method, boiled down: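 Chemicals (0.002–200 uM, 10 points) pre-incubated 2 h with alginate-encapsulated induced male Sprague Dawley rat liver S9 or S9-free, then medium applied 24 h to VM7Luc4E2 cells; luciferase. Endpoint is per-concentration difference, S9-positive minus negative.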

Experiment [9] has the same target. Description: CCTE_Deisenroth_AIME_96WELL_LUC_Inactive: CCTE's 96-well Estrogen Receptor Transactivation Assay without AIME metabolic competence (ERTA luciferase; metabolism negative), Deisenroth Lab (AID 2284025). The method, boiled down: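 VM7Luc4E2 breast cells, luciferase read 24 h after dosing with medium pre-incubated 2 h on alginate-water lids (metabolism negative). 10-point series 0.002–200 uM, single technical replicate, n≥4; fit relative to 17beta-estradiol.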

Experiment [10] in a line: CCTE_Deisenroth_AIME_96WELL_CTox_Active: Cytotoxicity Assessment (CTOX) in CCTE's 96-well Estrogen Receptor Transactivation Assay with AIME metabolic competence (metabolism positive), Deisenroth Lab (AID 2284028). The method, boiled down: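 Chemicals (0.002–200 uM) were first incubated 2 h with alginate-immobilized phenobarbital/beta-naphthoflavone-induced male rat liver S9; conditioned medium then went onto VM7Luc4E2 cells for 24 h, with viability read by protease-substrate fluorescence, fitted bidirectionally.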

Experiment [11] is described as follows: CCTE_Shafer_MEA_dev_firing_rate_mean: CCTE's Neural Network Formation Assay for Mean Firing Rate, Shafer Lab (AID 2284031; active = hit-call score of the fitted dose curve at least 0.9, where 1 is the maximum; inactive = score below 0.9). In outline: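 Primary rat cortical neurons on 48-well MEA plates, exposed from plating day 0 with dosing renewed on DIV 5 and 9. Mean well firing rate over active electrodes, recorded days 5, 7, 9, 12, summarised as trapezoidal AUC.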

Experiment [12] is described as follows: CCTE_Shafer_MEA_dev_per_burst_spike_percent: CCTE's Neural Network Formation Assay for Percent of Spikes in a Burst, Shafer Lab (AID 2284032; active = hit-call score of the fitted dose curve at least 0.9, where 1 is the maximum; inactive = score below 0.9). The method, boiled down: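 Rat primary cortical neurons on 16-electrode MEA wells, dosed from plating day 0 for 12 days with renewal on DIV 5 and 9; spikes-in-bursts percentage averaged over bursting electrodes, collapsed as AUC across days 5, 7, 9, 12; loss direction versus DMSO.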

Experiment [13] can be described thus: CCTE_Shafer_MEA_dev_active_electrodes_number: CCTE's Neural Network Formation Assay for Number of Active Electrodes, Shafer Lab (AID 2284040). In outline: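 Primary rat cortical neurons on 16-electrode MEA wells, exposed from day 0 through day 12 with compound renewed at DIV 5 and 9 feeds. Active electrodes (mean firing ≥5 spikes/min) counted at DIV 5, 7, 9, 12; trapezoidal AUC across days, loss-of-signal versus DMSO.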

A short description of experiment [14]: CCTE_Shafer_MEA_dev_burst_rate: CCTE's Neural Network Formation Assay for Burst Rate, Shafer Lab (AID 2284042; active = hit-call score of the fitted dose curve at least 0.9, where 1 is the maximum; inactive = score below 0.9). In outline: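 Developmental network assay measuring how 12-day exposure of rat cortical neuron cultures alters bursting on extracellular MEA recordings. Values are AUC of well-mean burst rate across four recording days, relative to DMSO vehicle.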

The nature of experiment [15]: CCTE_Shafer_MEA_dev_bursting_electrodes_number: CCTE's Neural Network Formation Assay for Number of Bursting Electrodes, Shafer Lab (AID 2284043). The method, boiled down:
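Primary rat cortical neurons plated on 16-electrode MEA wells, exposed from day 0 with compound renewed at DIV 5 and 9. Electrodes bursting ≥1 burst per 2 min counted on days 5, 7, 9 and 12; trapezoidal AUC across days, fitted for loss versus DMSO.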

Experiment [16] is described as follows: CCTE_Shafer_MEA_dev_per_burst_interspike_interval: CCTE's Neural Network Formation Assay for Burst Interspike Interval, Shafer Lab (AID 2284044; active = hit-call score of the fitted dose curve at least 0.9, where 1 is the maximum; inactive = score below 0.9;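 also: mean spike spacing inside bursts as AUC over recordings on days 5 7 9 12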). The method, boiled down: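 Mean interspike interval within single-electrode bursts, averaged over bursting electrodes, from rat cortical cultures on MEA plates recorded on days 5, 7, 9 and 12. Continuous compound exposure from plating; trapezoidal AUC fitted downward relative to DMSO.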

The nature of experiment [17]: CCTE_Shafer_MEA_dev_burst_duration_mean: CCTE's Neural Network Formation Assay for Mean Burst Duration, Shafer Lab (AID 2284045; active = hit-call score of the fitted dose curve at least 0.9, where 1 is the maximum; inactive = score below 0.9). In outline: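 Primary rat cortical neurons on 48-well 16-electrode MEA plates, exposed from day 0 with renewal at DIV 5 and 9; spontaneous activity recorded on days 5, 7, 9, 12. Well-mean burst duration across bursting electrodes, collapsed as trapezoidal AUC; DMSO baseline.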

Experiment [18] in a line: CCTE_Shafer_MEA_dev_interburst_interval_mean: CCTE's Neural Network Formation Assay for Mean Interburst Interval, Shafer Lab (AID 2284046; active = hit-call score of the fitted dose curve at least 0.9, where 1 is the maximum; inactive = score below 0.9;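 also: well-mean interburst interval of bursting electrodes as AUC over four recording days; curve fitted for decrease in interburst interval relative to DMSO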). The method, boiled down:
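Network formation assay in primary rat cortical cultures, exposed from DIV 0 to 12. Mean interburst interval per well, integrated as AUC over four recordings.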

Experiment [19] is described as follows: CCTE_Shafer_MEA_dev_inter_network_spike_interval_mean: CCTE's Neural Network Formation Assay for Mean Inter-network Spike Interval, Shafer Lab (AID 2284047; active = hit-call score of the fitted dose curve at least 0.9, where 1 is the maximum; inactive = score below 0.9). In outline:
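Compound was given at plating to primary rat cortical neurons and renewed with full medium changes on DIV 5 and 9. Extracellular activity was recorded on days 5, 7, 9, 12; AUC values were fitted for loss relative to DMSO control.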

Usually AC50 stands for the concentration at which the activity in the assay is half-maximal.

Results filed as inconclusive are left out. Calls of active or inactive are those of the source. The calls were made as follows, unless noted: active = hit-call score of the fitted dose curve at least 0.9, where 1 is the maximum; inconclusive = response in the unintended direction; inactive = score below 0.9.

Chain of Estrogen receptor (Homo sapiens) (P03372 whole entry, looked up): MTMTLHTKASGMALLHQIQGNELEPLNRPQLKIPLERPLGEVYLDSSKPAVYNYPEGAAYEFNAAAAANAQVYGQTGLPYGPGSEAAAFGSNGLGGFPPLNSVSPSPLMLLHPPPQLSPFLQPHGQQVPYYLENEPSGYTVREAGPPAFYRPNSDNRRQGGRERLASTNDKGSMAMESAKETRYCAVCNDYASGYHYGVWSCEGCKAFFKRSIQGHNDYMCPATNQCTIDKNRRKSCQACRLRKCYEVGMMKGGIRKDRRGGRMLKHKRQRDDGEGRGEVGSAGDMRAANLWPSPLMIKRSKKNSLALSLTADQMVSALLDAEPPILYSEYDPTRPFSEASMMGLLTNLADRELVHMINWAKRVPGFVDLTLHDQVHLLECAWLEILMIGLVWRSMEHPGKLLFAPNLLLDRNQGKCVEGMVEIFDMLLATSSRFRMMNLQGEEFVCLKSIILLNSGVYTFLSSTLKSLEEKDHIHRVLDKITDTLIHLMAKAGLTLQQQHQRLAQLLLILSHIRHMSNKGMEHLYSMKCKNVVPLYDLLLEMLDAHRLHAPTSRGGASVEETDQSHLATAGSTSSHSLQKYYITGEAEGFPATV

Take `Oc1ccccc1Cc1ccccc1O`: the figures for the AC50 in experiment [1], in experiment [2] and in experiment [3] were 156 nM (active), 5.2 µM (active) and 8.49 µM (active), respectively.
Regarding `CCCC(C)C(=O)OCC` (stereo unspecified), the compound was called inactive in [1], in experiment [2] and in experiment [3].
Regarding `O=C(Oc1ccccc1)c1ccccc1O`, the outcome in [4], in experiment [5] and in experiment [7] was inactive. The figures for the AC50 in [6] and in experiment [8] were 53.4 µM (active) and 38.4 µM (active), respectively.
For `c1ccc(Nc2cccc3ccccc23)cc1`, the AC50 was 465 nM (active) in experiment [1], 12.7 µM (active) in experiment [9], 5.12 µM (active) in experiment [2] and 8.24 µM (active) in experiment [3].
Turning to `CCCCCCCCCCCC(=O)N(C)CC(=O)O`, the outcome in experiment [1] was inactive. Besides, the concentration at half-maximal activity (AC50) in experiment [2] was 21.6 µM (active); in [3], 21.9 µM (active).
Take `Nc1ccc(C(=O)O)cc1`: the call in experiment [4], in experiment [5], in experiment [6], in [7] and in [8] was inactive.
For the compound `C=C(C)C1CC=C(C)CC1` (stereo unspecified), the compound was classed as inactive in experiment [4], in [5], in [6], in [7] and in [8].
On to `CCCC(CC)c1ccccc1` (stereo unspecified), for which the result in experiment [4], in experiment [5], in [6], in experiment [7] and in experiment [8] was inactive.
As for `CC(CCC(=O)O)(c1ccc(O)cc1)c1ccc(O)cc1`, the call in experiment [1], in experiment [2], in experiment [3], in experiment [5] and in experiment [7] was inactive. Further, the AC50 was 100 µM (active) in experiment [4], 71.4 µM (active) in experiment [6] and 20.7 µM (active) in experiment [8].
`Cc1cccc(C(C)(C)C)c1O`: the concentration at half-maximal activity (AC50) in experiment [9] is 121 µM (active). Besides, the outcome in [10] was inactive.
`CCCCC/C=C\C/C=C\CCCCCCCC(=O)O`: the result in experiment [4], in experiment [5], in experiment [6], in experiment [7] and in experiment [8] was inactive.
As for `C=C1C[C@H]2[C@@H]3C=C(C)C4=CC(=O)CC[C@]4(C)[C@H]3CC[C@]2(C)[C@@]1(OC(C)=O)C(C)=O`, the compound was called inactive in experiment [4], in experiment [5], in experiment [6], in experiment [7] and in [8].
With `CC(C)c1cc(C(C)C)cc(C(C)C)c1`, the compound was called inactive in experiment [4], in experiment [5], in experiment [6], in experiment [7] and in experiment [8].
Regarding `CCCCNS(=O)(=O)c1ccccc1`, the call in experiment [4], in [11], in experiment [12], in experiment [5], in experiment [6] and in [13] was inactive. Moreover, the result in [8], in experiment [14], in [15], in experiment [16], in [17] and in experiment [18] was inactive. For the same compound, the compound was called inactive in experiment [19].
In the case of `CCCCCC(=O)OCC`, the outcome in experiment [4], in experiment [5], in experiment [6] and in [8] was inactive. For the same compound, the AC50 in experiment [7] is 19.8 µM (active).
For `O=C(Nc1ccccc1)c1cc(Cl)ccc1O`, the compound was classed as inactive in experiment [4], in experiment [6] and in [8]. Moreover, the figures for the AC50 in [5] and in experiment [7] were 33.4 µM (active) and 0.484 µM (active), respectively.
For `CC1=NN(c2ccc(S(=O)(=O)O)cc2)C(=O)C1N=Nc1ccccc1` (stereo unspecified), the compound was classed as inactive in experiment [4], in experiment [6], in experiment [7] and in experiment [8]. In addition, in experiment [5], the AC50 was 159 µM (active).

The values are drawn from PubChem BioAssay (EPA / NIEHS).
